Experimental data: PubChem BioAssay AID1628 (Sanford-Burnham Center for Chemical Genomics, 2009)
The campaign covered roughly 190,000 compounds. About 930 (0.49%) were called active.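 Rule for the calls: active = z-score of insulin promoter reporter brightness in nuclei below -3 at 5 µM, with at least 500 cells counted; inconclusive = wells with under 500 cells, flagged as toxic or sparse; inactive = the rest.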 Some of the results follow. Potency and affinity values are given separately.

experiment: insulin promoter down-regulators in MIN6 cells, imaging, high-content screening, mouse beta cells (AID 1628); settings: MIN6 insulin promoter GFP reporter, at 5 µM, stronger effect = lower value

z-score, active:
Cc1ccccc1C(=O)Nc1cccc(NC(=O)Cn2cnc3c(=O)n(C)c(=O)n(C)c32)c1 -5.95
COc1ccc2nc(NC(=O)c3cccc(OCc4c(C)noc4C)c3)sc2c1 -3.94
CCCN(CCC)S(=O)(=O)c1ccc(C(=O)Nc2nnc(-c3cc(OC)cc(OC)c3)o2)cc1 -4.56
CCCOc1ccc2ccccc2c1/C=N/n1c(C)nnc1-n1nc(C)cc1C -4.98
COc1ccc2[nH]cc(CCN3C(=O)CCC3=O)c2c1 -5.12
Cc1cn(S(=O)(=O)c2ccc(Br)c3ccccc23)cn1 -4.36
COc1ccc(-c2cnn3c4c(c(C)nc23)CCN4C2CCCC2)cc1OC -4.71
CCOC(=O)c1ccc2c(c1)nc(C1CCN(S(=O)(=O)c3cccs3)CC1)n2CC -4.13
O=C(C1CCC1)N1CCc2cc(S(=O)(=O)NCc3cccnc3)ccc21 -3.56
O=C(CN1CCN(Cc2ccc3c(c2)OCO3)CC1)N1CCc2[nH]c3ccccc3c2C1 -4.04
O=C(NC(Nc1nc2ccc([N+](=O)[O-])cc2s1)(C(F)(F)F)C(F)(F)F)c1cccnc1 -3.96
COc1cc(C(Nc2ccc3c(c2)OCO3)C(=O)NC2CCCCC2)cc(OC)c1OC (stereo not given) -3.78
CCN(C(=S)NCCOC)c1cccc2ccccc12 -3.13
Cc1sc2ncnc(N3CCCCC3C)c2c1C (stereo not given) -4.4
COc1ccccc1OCC(O)Cn1c(=N)n(CCN2CCCCC2)c2ccccc21 (stereo not given) -5.05
CCc1ccc2[nH]c(=O)c(CN(Cc3nnnn3C3CCCC3)C3CCCCC3)cc2c1 -3.09
Cc1ccc(-c2cc(C(F)(F)F)n3nc(C(=O)NCCCn4ccnc4)cc3n2)cc1C -5.59
COc1ccc(S(=O)(=O)N(C)CC(=O)Nc2ccc3c(c2)OCO3)cc1OC -5.9
Nc1c(Cl)ncnc1N1CCCC1 -3.27
CSc1ccccc1C(=O)NC1CCCC1 -5.87
Cc1ccc2nc(SCC(=O)Nc3ccc(C)c([N+](=O)[O-])c3)[nH]c2c1 -4.5
CCC(c1nnnn1CCc1ccccc1)N(Cc1ccco1)Cc1cc2cccc(C)c2[nH]c1=O (stereo not given) -3.08
O=C(c1csc2ccccc12)N1CCCCCC1 -4.36
COC(=O)c1ccc(C(=O)Nc2cc(Cl)ccc2Cl)cc1NC(=O)c1ccc(N(C)C)cc1 -4.37
N=c1c2c(n(Cc3ccc([N+](=O)[O-])cc3)c3c1CCC3)CCCC2 -3.48
COCCCNC(=O)c1c(N)n(/N=C/c2cccnc2)c2nc3ccccc3nc12 -3.07
CCOC(=O)c1[nH]c2ccc(OC)cc2c1NS(=O)(=O)c1ccc(Cl)s1 -4.98
COc1ccccc1NC(=O)c1c(NC(=O)c2ccco2)sc2c1CCC2 -3.67
CC(=O)Nc1ccc(N2C(=O)C3C4CC(=O)C(c5ccccc54)C3C2=O)cc1 (stereo not given) -5.05
CCOc1ccc2c(c1)C(C)=CC(C)(C)N2S(=O)(=O)c1ccc(C)cc1 -3.31
C=CCn1c(SCc2c(C)noc2C)nc2sc3c(c2c1=O)CCCCC3 -4.19
O=C(CCl)N(c1ccccc1)C1CCCCC1 -5.83
CCc1nc(Nc2ccc(N3CCN(C(C)=O)CC3)cc2)c2oc3ccccc3c2n1 -4.54

z-score, inactive:
CC(=O)OC(C(=O)NCc1ccc(F)cc1)c1ccccn1 (stereo not given) 3.91
COc1ccc(CN=Cc2[nH]c3ccc(Br)c(Cl)c3c2O)cc1 8.49
Cc1cc(NC(=O)/C(C#N)=C/c2ccc(-c3ccc(SC(F)F)cc3)o2)n(-c2ccccc2)n1 3.43
CCOC(=O)Cn1c2ccc(F)cc2c2nc(C)sc21 3.68
CCn1c2ccccc2c2nnc(SCC(=O)Nc3cc(C)on3)nc21 3.98
O=C(O)CCCCCN1C(=O)/C(=C\c2ccc(-c3ccc(Cl)cc3)o2)SC1=S 4.23
COc1ccc(C2C=C(c3cccs3)Nc3nc(CCCO)nn32)cc1 (stereo not given) 5.85
COc1ccc(NC(=O)c2sc3nc(-c4cccnc4)ccc3c2N)cc1 6.04
C=CCN1C(=O)/C(=C\C=C2\N(C)c3ccccc3C2(C)C)SC1=S 15.4
CCOC(=O)c1sc(NC(=O)c2sccc2C)cc1C 3.1
N#C/C(=C\c1ccc(N2CCCCC2)o1)C(N)=O 7.37
C/C(=N\Nc1ccc([N+](=O)[O-])cc1)c1cc2ccccc2o1 5.52
CC(C)(CO)C(O)C(=O)NCCC#N (stereo not given) -1.31
Cc1ccc(-c2cc(-c3ccco3)c3c(N)c(C(=O)NN)oc3n2)cc1 3.03
CN1/C(=C\C=C2/SC(=S)NC2=O)C(C)(C)c2ccccc21 13.4
C(=C/c1nccc2c1[nH]c1ccccc12)/c1ccc2c(c1)OCO2 10.6
COCCNC(=S)N/N=C(\C)c1ccc2cc(OC)ccc2c1 3.43
CCCN(CCC)S(=O)(=O)c1ccc(C(=O)OCCN2C(=O)c3cccc4c(N5CCOCC5)ccc(c34)C2=O)cc1 6.18
COc1cc2c(cc1OC)-c1nncn1C(C)(C)C2 3.76
CCCCCOC(=O)Cn1c(N2CCCCCC2)nc2c1c(=O)[nH]c(=O)n2C -0.48
O=c1c([N+](=O)[O-])cccn1Cc1ccc(F)cc1Cl 3.36
CC(=O)C1=C(C)Nc2ncnn2C1c1ccc(Cl)cc1Cl (stereo not given) 3.45
N#Cc1c2c(c(-n3cnc4ccccc43)n3c1nc1ccccc13)CCC2 4.79
O=Nc1c(O)n(Cc2ccc(Cl)cc2)c2ccccc12 3.05
CCN1/C(=C/C=C/c2oc3ccc4ccccc4c3[n+]2CC)Oc2ccc3ccccc3c21 17
O=C1/C(=C/c2ccc(N3CCOCC3)o2)SC(=Nc2ccccc2)N1CCc1c[nH]c2ccccc12 17.8
CC(=O)Nc1ccc(NC(=O)C(=O)c2cn(CC(=O)N3CCCCC3)c3ccccc23)cc1 2.61
N#Cc1cccc(NC(=O)CSc2ccc3c4c(cccc24)C(=O)c2ccccc2-3)c1 4.94
O=C(/C=C/c1ccc(N2CCC(c3ccccc3)=N2)cc1)c1ccccc1 17.2
COc1ccc2nc3ccccc3nc2c1 -1.09
CCC(=O)c1ccc(O)c(OC)c1 -1.5
CC(C)(C)NC(=O)NC(=O)CN1CCCc2ccccc21 2.02
CCC1COC(c2cccn2Cc2ccc(Cl)cc2)=N1 (stereo not given) 2.5
COc1ccccc1NS(=O)(=O)c1cc([N+](=O)[O-])ccc1N/N=C/c1sc(N2CCOCC2)nc1-c1ccccc1 4.89
Nc1ccc2c(c1)Cc1cc([N+](=O)[O-])ccc1-2 7.76
COc1ccc(N(CCN2C(=O)c3ccccc3C2=O)C(=O)c2cccc([N+](=O)[O-])c2)cc1 3.09
COCCSc1nnc(NC(=O)c2ccc([N+](=O)[O-])cc2)s1 0.48
CCOc1ccc(C(=O)O)cn1 0.1
CCOC(=O)C1=C(C)OC(N)=C(C#N)C1c1cc(SCC)oc1C (stereo not given) 0.96
CCc1cc2c(CN3CCN(CCO)CC3)cc(=O)oc2cc1O 3.59
Nc1c(C(=O)NC2CCCC2)sc2nc(-c3cccs3)ccc12 3.89
CCCCNC(=S)NC(=O)c1ccc(Cl)cc1Cl 3.14
O=C(COC(=O)c1ccco1)NCC1CCCO1 (stereo not given) 3.04
C[N+](C)(C)CCCNC(=O)c1ccc(/C=N/O)nc1 0.8
CCCCCCc1cc2cc(-c3nnc(-c4ccccc4O)o3)c(=O)oc2cc1O 7.49
CCCN1C=CC(=C/C=C(\C#N)C(=O)OCC)C=C1 3.98
Cc1csc(SCC(=O)Nc2ccc(S(=O)(=O)N3CCCC3)cc2)n1 0.21
C/C(=N/O)c1ccccn1 0.09
O=[N+]([O-])c1ccc(N/N=C/c2cn(Cc3ccc(F)cc3)c3ccccc23)nc1 4.69
CN(C)c1ccc(/C=C2\C(=N)N3C(=NC2=O)Sc2cc(S(C)(=O)=O)ccc23)cc1 3.93
CCCCSc1ncc(C(=O)OCC)c(N)n1 2.51
CC1(C)CC(=O)c2sc(NS(=O)(=O)Cc3ccccc3)nc2C1 1.07
Cc1ccc(N=C2NC(=O)/C(=C/c3cn(C)c4ccccc34)S2)cc1C 3.02
COc1cc([C@@H]2[C@H]3CNCC=C3C(C#N)=C(N)C2(C#N)C#N)ccc1OC(C)C 3.59
CCOC(=O)N1CCN(C(=O)c2cc(S(=O)(=O)N3CCCC3)cn2C)CC1 3.05
CC(=O)Nc1nc(-c2ccc(Br)s2)cs1 5.02
CCN1CCc2c(sc(NC(=O)Nc3ccc(Cl)c(Cl)c3)c2C(N)=O)C1 16
CSc1nsc(/C=C/Nc2ccc(C)cc2)c1C#N 3.5
Cc1cc(N2CCCC2)ccc1/C=C1/C(=O)N(C)C(=S)N1C 3.32
Cc1cccc(Nc2nc(N)nc(CN3CCN(c4ccccc4)CC3)n2)c1 -1.36
CCN(CC)c1ccc(C(=O)N/N=C/c2ccc(N3CCOCC3)cc2)cc1 3.38
Cc1nnc(SCC2=C(C(=O)O)N3C(=O)C(NC(=O)Cn4nc(C)c(Cl)c4C)C3SC2)s1 (stereo not given) 1.08
